Several values for one entry are separate records, joined by “and”; a condition that tells them apart may be missing. Equal entries are not always repeated. The campaign covered roughly 260,000 compounds. About 1,500 (0.58%) were called active. Another 5% or so got no clear call; they are omitted.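 How the source made its calls: active means inhibition above a set limit at one or more doses, reproduced on every date tested; inconclusive means results disagree between test dates, or hit never tested in dose response; inactive means the rest.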 These entries were drawn from the full list. Results with a measured potency or affinity are listed apart.
Target: Virion infectivity factor (Human immunodeficiency virus type 1 group M subtype B (isolate BH10)) + Virion infectivity factor (Human immunodeficiency virus type 1 group M subtype B (isolate BRU/LAI)) + Virion infectivity factor (Human immunodeficiency virus type 1 group M subtype B (isolate PCV12)) + Virion infectivity factor (Human immunodeficiency virus type 1 group M subtype B (isolate HXB2)) + DNA dC->dU-editing enzyme APOBEC-3G (Homo sapiens) (UniProt P69720+P69721+P69722+P69723+Q9HC16)
Assay: inhibitors of Vif binding to APOBEC3G peptide, primary screen, biochemical, TR-FRET, GST-Vif 1-94, biotin-A3G peptide, dose response retest (AID 1117319);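 further: Vif residues 1-94 fused to GST binding biotinylated APOBEC3G peptide 110-148; 0% = full assay without inhibitor and 100% = GST in place of GST-Vif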
Conditions: stronger effect = higher value

inhibition, inactive:
Cn1c(SCCOc2ccc(F)cc2)nnc1-c1ccncc1 -1.32%
Cn1c(SCCOc2ccc(Cl)cc2)nnc1-c1ccncc1 3.6%
CCOc1ccccc1NC(=S)NCC1CCCO1 (stereo unspecified) -2.09%
CCOc1ccc(C(=O)NCC2CCCO2)cc1OCC (stereo unspecified) 1.97%
CC(=O)c1c(C)[nH]c(C(=O)NCc2ccc(F)cc2)c1C -3.52%
NC(=O)NC(=O)COC(=O)c1ccc(Cl)c(S(=O)(=O)N(Cc2ccccc2)c2ccc(Cl)cc2)c1 -3.29%
Cc1cccc(Nc2nc(-c3cccs3)cs2)n1 8.51%
CCNc1c(C(=O)O)ccc2c1C(=O)c1ccccc1C2=O 32.2%
O=C(O)c1ccc2c(c1Nc1ccccc1)C(=O)c1ccccc1C2=O -2.59%
COc1ccc(C(=O)NC2CC2)cc1OC1CCN(Cc2ccccc2F)CC1 -1.16%
Nc1nnnn1/N=C/c1cccc(O)c1 9.19%
O=C(CSc1nc(O)c(C2CCCCC2)c(=O)[nH]1)NCC1CCCO1 (stereo unspecified) 14.4%
Cc1ccc(CNC(=O)C2CC(=O)N(c3ccc(OCC(=O)N4CCCC4)cc3)C2)cc1 (stereo unspecified) -0.42%
O=C(c1ccc(Cl)cc1)c1cnc(-c2ccccc2)s1 -2.61%
Cc1ccc(C=C2C=C(c3ccccc3)OC2=O)cc1 6.6%
O=C1OC(c2ccc(F)cc2)=C/C1=C\c1ccc(O)cc1 -0.55%
C=CCN(C(=O)Nc1ccc(OC)cc1)c1nnc(-c2ccncc2)s1 -4.12%
Cc1cc(NC(=O)CCl)n(-c2nc3ccccc3s2)n1 -1.34%
CC(=O)Nc1cc(C)nn1-c1nc2ccccc2s1 -19.4%
O=C1CSC(c2ccc(Cl)cc2)N1c1cccnc1 (stereo unspecified) 3.17%
CCOC(=O)C1CCCN(c2ncnc3c2cnn3-c2ccc(OC)cc2)C1 (stereo unspecified) -2.45%
CCOC(=O)C1CCN(c2ncnc3c2cnn3-c2ccc(Cl)cc2)CC1 -26.4%
O=C(CSc1ccc(Cl)cc1)NNC(=O)c1ccco1 2.28%
O=C(CCSc1ccc(Cl)cc1)c1ccco1 2.25%
COc1ccc(NS(=O)(=O)c2cccc(Cl)c2)cc1S(=O)(=O)N1CCCCC1 2.26%
COc1ccc(NS(=O)(=O)c2cc(Cl)ccc2Cl)cc1S(=O)(=O)N1CCCCC1 10.3%
Nc1nc(Cn2nnc(-c3ccccc3F)n2)nc(N2CCOCC2)n1 -5.97%
COc1ccc(N=CC2=C(O)CCCC2=O)cc1 72.2%
CC1(C)CC(=O)C(C=Nc2ccc(O)cc2)=C(O)C1 21.5%
COC(=O)c1cccc(COC(=O)c2ccc(N(C)C)cc2)c1 -1.93%
CC1CCCCN1C(=O)CSc1nc2ccccc2[nH]1 (stereo unspecified) -5.81%
Cc1cccc(N/N=C/c2ccccc2O)c1 0.12%
CCn1c(C)nc2cc(C(=O)N/N=C/c3ccccc3)ccc21 4.16%
CCN(CC)S(=O)(=O)c1cccc(C(=O)N/N=C/c2cc(OC)c(O)c(OC)c2)c1 1.27%
CCn1c(C)nc2cc(C(=O)N/N=C/c3ccccc3C)ccc21 -5.98%
CCOc1ccccc1/C=N/NC(=O)c1cccc(S(=O)(=O)N(CC)CC)c1 -6.17%
CN(C)S(=O)(=O)c1cccc(NC(=S)N/N=C/c2cc(Br)ccc2O)c1 9.46%
COc1ccc(O)c(/C=N/NC(=S)Nc2cccc(S(=O)(=O)N(C)C)c2)c1 12.6%
Cc1cccc(N/N=C/c2ccncc2)c1 4.59%
CS/C(=N\S(=O)(=O)c1ccc(N)cc1)NS(=O)(=O)c1cccs1 4.67%
O=C(Nc1nnc(CCc2ccccc2)s1)c1ccco1 -2.33%
CSc1nnc(-c2cccc(C)c2)n1N -5.45%
CCOCCCn1c(=NC(=O)c2ccco2)c(C(=O)OCC)cc2c(=O)n3cccc(C)c3nc21 8.51%
O=C(NCc1ccccc1)C1=C[C@H](C2CC2)C[C@H](OCCCCO)O1 -0.51%
CC1=C(C(=O)OCC2CCCO2)C(c2ccc(O)cc2)NC(=O)N1 (stereo unspecified) 10.8%
CCN(C(=O)c1cc2ccccc2o1)C12CC3CC(CC(C3)C1)C2 -6.34%
O=C(N/N=C/c1ccc(Br)o1)/C(=C/c1ccc([N+](=O)[O-])cc1)NC(=O)c1ccccc1 12.1%
CN(C)c1ccc(/C=C(/NC(=O)c2ccccc2)C(=O)N/N=C/c2ccc([N+](=O)[O-])c(O)c2)cc1 15.2% and -3.76%
Cc1cc(=O)oc2cc(OCC(=O)OCC(=O)Nc3ccc4ccccc4c3)ccc12 -10.1%
Cn1nnnc1SCC(=O)N1c2ccccc2CCc2ccccc21 3.78%
O=C(O)c1sc(C(=O)O)c(-c2ccccc2)c1-c1ccccc1 2.28%
CC(C)(Oc1ccc(-c2ccco2)cc1)C(=O)O 3.13%
O=S(=O)(c1ccccc1)N1N=C(c2ccc(Cl)cc2)CC1c1ccco1 (stereo unspecified) 4.42%
O=C(/C=C/c1ccccc1)Nn1cnnc1 -6.05%
NC(=O)Cc1ccc(C(=O)c2ccc(F)cc2)s1 -4.28%
CCOc1ccccc1C(=O)NCC(=O)NCCc1ccc(S(N)(=O)=O)cc1 0.59%
Cc1ccccc1OCCC(=O)OCC(=O)NCCc1ccc(S(N)(=O)=O)cc1 -1.77%
COc1ccccc1C(=O)Nc1cccc(NC(C)=O)c1 12.4%
Oc1ccc2oc3c(c2c1C=NCc1ccncc1)CCCC3 24.2%
Cc1ccc(S(=O)(=O)N(C(=O)c2ccncc2)c2ccc3oc4c(c3c2)CCCC4)cc1[N+](=O)[O-] -4.21%
CCOc1ccccc1C(=O)N[C@H](C(=O)Nc1ccc(OC)c(S(=O)(=O)N2CCOCC2)c1)C(C)C -13.1%

— PubChem BioAssay AID1117319 (Southern Research Institute, 2015)
